Data on 22 molecules can be found in paper PMC12136788.

Sequences and labels used below:
T1: UNK ZnF1-3 (human, UniProt Q9C0B0 31-174)
T1 sequence: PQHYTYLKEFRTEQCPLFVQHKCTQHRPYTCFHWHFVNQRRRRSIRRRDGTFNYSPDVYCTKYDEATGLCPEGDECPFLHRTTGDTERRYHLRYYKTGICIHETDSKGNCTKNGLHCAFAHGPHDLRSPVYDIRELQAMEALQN

B1: 33328512_33328632_5828_CDS_ENSG00000198646_ENST00000359003|human|control|control (ssRNA)
RNA: GGGAGUUCUACAGUCCGACGAUCAUCUGCACCAUAUUGUUCUUCCCCUUUCUCAAGAGAGCCUGUAACUUUCUUACAUGCCUUGGUCAACAAAAUUUGGCCAAUUUUGUCCACUUUUCCUUUGCCCUUACUAGACGAGACUGGCAACAGAGGAUUGAGCAUCA
B2: chr12:95365269:95365270:-_ENSG00000184752_ENST00000327772|hu_hu|motif|central (ssRNA)
RNA: GGGAGUUCUACAGUCCGACGAUCUCAUUGUCUUUACUUGUAAGGUGUUGAAGGUGGGAUCCACUCCUGAAUCUUCUUUCGGGUGGUAGAAUAAGGUACAUAUUGUUCUGGGGUGCCAGUCACGUUGAAUUUAUGGUUCGUCCACAACAGAGGAUUGAGCAUCA
B3: chrX:106345308:106345309:+_ENSMUSG00000031246_ENSMUST00000033598|mus_mus|motif|central (ssRNA)
RNA: GGGAGUUCUACAGUCCGACGAUCUUCUCUCAUCCACUUCCGAUUCUCUUCAUUAGCUGCAAUAUCUUUUUCUUCAAAUCCGGUUUUGUUGGCUUCUAAGAAACAAAGCACAUCUUGCUGUUUCUUCUUAAUCGCCGUAGAGCCCAACAGAGGAUUGAGCAUCA
B4: 25284998_25285535_556_3pUTR_ENSMUSG00000054793_ENSMUST00000068023|mouse|control|control (ssRNA)
RNA: GGGAGUUCUACAGUCCGACGAUCCACGCUCCACACCUUGCCGUUCUCCUGGCCGCUGCUCACUCCUUUCAACUCCUUGCGAUCCCGAUACCAGCGCAGGACCGCUGCGGGGCGCGACCGCGGAACCAGGCAGCUGAGUUCCACCAACAGAGGAUUGAGCAUCA
B5: 122215373_122233679_156_5pUTR_ENSG00000114030_ENST00000344337|human|control|control (ssRNA)
RNA: GGGAGUUCUACAGUCCGACGAUCACUUUUCAGGCGAAAGUUCUCUUUUCCUGGGGUGGUCAUGAUUUCAGGCUCAAGGCAACCGAUCCCGGUGCCACCGCUGAAGUUAGCCCCUCGCUCGCCCGCCCGCCGUGCCACUCCCGCCAACAGAGGAUUGAGCAUCA
B6: 36851294_36856410_1128_CDS_ENSMUSG00000022837_ENSMUST00000023535|mouse|control|control (ssRNA)
RNA: GGGAGUUCUACAGUCCGACGAUCAUUUAGCUCCAACAUCAUCUUUGUUCGUUUAGAUCUGAAACUCCUCUGCAAGGCAAUCACAGCAGACGGAAGCUUCUUUAAUCUCUUUCUGGUCUGGAAACCUUUCCAAUAGGCUUGAAUCAACAGAGGAUUGAGCAUCA
B7: chr18:52893488:52893489:-_ENSG00000196628_ENST00000354452|hu_hu|hu_hu_hu_mus_True|48_48 (ssRNA)
RNA: GGGAGUUCUACAGUCCGACGAUCUAUUUAGACCAUUUCCGCGGAGUUAUGGCAUUUACUCAGUGCUGAUAGGUGGAAAAACUACUUGAACAGGGAUUUUUUUUUUCCUUAAUACAUGCCAAGAUUGUGUGGCUGUCAAAACAGCAACAGAGGAUUGAGCAUCA
B8: chr4:142145789:142145790:+_ENSG00000109445_ENST00000262990|hu_hu|FALSE|FALSE (ssRNA)
RNA: GGGAGUUCUACAGUCCGACGAUCACACUGUGCACAAAUUGGUAACUUCUGUACAGAAUUACAAAAGUAGCAAAAUGCUCUAUUCUUCUGCCGCCUCUGACACUUGUCACAUUCCAUUGAGGCAUUACAUGGAUGUUUAGCUAACAACAGAGGAUUGAGCAUCA
B9: chr11:101919151:101919152:-_ENSMUSG00000017314_ENSMUST00000017458|mus_mus|motif|central (ssRNA)
RNA: GGGAGUUCUACAGUCCGACGAUCAAAUGAGAUUCCUAAUAUAAUAAAUAUAUUUCUAGCAUUUGUAAUAAAUAUUCUGUCGGUUCUCCCUCCCUCCCCUUCUCUAGGAUAUGGGCACACAGUGGUUCAGGGACAAGCUUGGGCCAACAGAGGAUUGAGCAUCA
B10: chr17:56552419:56552420:-_ENSMUSG00000013236_ENSMUST00000086828|mus_mus|mus_mus_mus_hu_False|1_58 (ssRNA)
RNA: GGGAGUUCUACAGUCCGACGAUCAAAAAAUACACUAUUUAAAAAAAAUGAAAUGUCACGGGAUACAGUUACACUGACACUAUUAAAAGAAAGCUGGAUUCUGGUCCCAGCCCAGUGUCCCCAGGCUGCAGAGCGGGGCAGAGGCAACAGAGGAUUGAGCAUCA
B11: chr17:56552419:56552420:-_ENSMUSG00000013236_ENSMUST00000086828|mus_mus|mus_mus_mus_hu_False|68_88 (ssRNA)
RNA: GGGAGUUCUACAGUCCGACGAUCAAAAAAUACACUAUUUAAAAAAAAAAGAAAAAAACGGGAUACAAAAAAAUAUAGAGUUUUAAAAGAAAGCUGGAUUCUGGUCCCAGCCCAGUGUCCCCAGGCUGCAGAGCGGGGAGGAGCCAACAGAGGAUUGAGCAUCA
B12: chr17:56552419:56552420:-_ENSMUSG00000013236_ENSMUST00000086828|mus_mus|mus_mus_mus_hu_False|1_68 (ssRNA)
RNA: B11 RNA with A48U, A49G, G50A, A53U, A54G, A55U, A56C, A138C, G139A, C143G
B13: chr17:56552419:56552420:-_ENSMUSG00000013236_ENSMUST00000086828|mus_mus|mus_mus_mus_hu_False|28_68 (ssRNA)
RNA: GGGAGUUCUACAGUCCGACGAUCAAAAAAUACACUAUUUAAAAAAAAUGAAAUGUCACGGGAUACAAAAAAAUAUAGAGUUUUAAAAGAAAGCUGGAUUCUGGUCCUUGCCAAAAGUCCCCAGGCUGCAGAGCGGGGAGGAGCCAACAGAGGAUUGAGCAUCA
B14: chr17:56552419:56552420:-_ENSMUSG00000013236_ENSMUST00000086828|mus_mus|mus_mus_mus_hu_False|48_68 (ssRNA)
RNA: B13 RNA with G88A, G92A, C93U, U94A, G95A, U107C, U108A, A112C, A114G, A115U
B15: chr7:7679991:7679992:-_ENSG00000106399_ENST00000396682|hu_hu|hu_hu_hu_mus_False|68_68 (ssRNA)
RNA: GGGAGUUCUACAGUCCGACGAUCUGGGAUGAAUCUUUUCCAGCUUCCCCACGAAGCACACGGGCCGGUCGAUGAAUUGUGGUAACAUGCUGGCGUUGACGCGCGCUUUGGGGAGCUGCAUUAUGUCCUCCAUGAUUCUGCCGCCAACAGAGGAUUGAGCAUCA
B16: 76906679_76906799_897_3pUTR_ENSMUSG00000022010_ENSMUST00000022587|mouse|control|control (ssRNA)
RNA: GGGAGUUCUACAGUCCGACGAUCUGGGGAGGGUUGAAAAGGCACAGAGCUCCUCGGGGUCAAUUAAACCAUUCCUCAGACAUCUGCCACGUUGCACAGGGCACAUCCCUGCUCACUCUCUGAUUAACCUUUAAUUCACUCAACCAACAGAGGAUUGAGCAUCA
B17: 129354385_129360783_1558_CDS_ENSG00000056277_ENST00000370978|human|control|control (ssRNA)
RNA: GGGAGUUCUACAGUCCGACGAUCAUGUUCAGCUUUCUCCUUGCUGGUCAAAAAUUGUAGUCUGCAUUUUGGGCAACGAUGAACUCCUUUUUUCUGAUGCUUCAUGUAAUGAUUCAUGUAGGGGGUUGCCAUUUUACUAACUUUCAACAGAGGAUUGAGCAUCA
B18: chr2:219525992:219525993:+_ENSG00000074582_ENST00000359273|hu_mus|FALSE|FALSE (ssRNA)
RNA: GGGAGUUCUACAGUCCGACGAUCGAUCCAUUUUCCCUGAUACCAAAUGAAGUGGUUUCCAGGGCUGGGGAUAAAUUCAAACUUGGUGGAGAUCCGGCCACUUUCAUGCUGAAGGUAUGAGGUUUCAACACUGAGGUGCUGAGUCAACAGAGGAUUGAGCAUCA
B19: 156047189_156047309_678_CDS_ENSG00000254726_ENST00000532414|human|control|control (ssRNA)
RNA: GGGAGUUCUACAGUCCGACGAUCGAUGGUUGCCCCUUUGGGGCCCACCACCAGCCCCACCACGCGGUAGGGCACCCGCACACGGAUGGUCACCUGGCCGGGCAGAGCAGGAGCCACACCAAAGGCGGCGCCUGACUUGUUGCGCAACAGAGGAUUGAGCAUCA
B20: 107436344_107436464_280_CDS_ENSMUSG00000020721_ENSMUST00000106746|mouse|control|control (ssRNA)
RNA: GGGAGUUCUACAGUCCGACGAUCGGCAAUUCUGUAAAGAAGACUCUCAAUUUUGAUGCGCUCAACCUCCACCGGGCACGGCCCUGUGAAGUCUGCCAUGGAGUACUGGCCAAGAGAGAGCAGGGCGUCGGUGCAGUGCUGGAGCAACAGAGGAUUGAGCAUCA
B21: 139370288_139370408_1793_CDS_ENSG00000148396_ENST00000313050|human|control|control (ssRNA)
RNA: GGGAGUUCUACAGUCCGACGAUCGGUUGAGGGCUGGGACACGCUGCCACGGUAAUUCUGGCUCACAGUGGUCUCGUCUGUUUCACCUCCUACGGGAGAAGAAUCGAUUUGCUUAAAAAAACUACCUGAAGCUUCAUCCUCGGGCAACAGAGGAUUGAGCAUCA
B22: 15271559_15271679_6895_CDS_ENSG00000074181_ENST00000263388|human|control|control (ssRNA)
RNA: GGGAGUUCUACAGUCCGACGAUCGGGAAGUGGCUGGGCAGGCAGUGCCCCAGUGGUGGUGGCCAUGGCCCCAGUGGCAGUGGCUGGGCUAGGCGUGGAUUCGGACCAGUCUGAGAGGGAGGGAGGUGAGGGGCUGGCCCAGUGCAACAGAGGAUUGAGCAUCA

Residue numbers refer to the chain shown, from its start. Whole data set: some 24,000 sequences, median “enrichment r” near 0.99, cut for the highest 2% near 3.7. The sample as a whole holds a higher share of the highest values than the screen did.

The assay concerns the target T1, UNK ZnF1-3. Description: nsRBNS (natural sequence RNA bind-n-seq); RBNS binding buffer (assumed for nsRBNS): 25 mM Tris pH 7.5, 150 mM KCl, 3 mM MgCl2, 0.01% Triton X-100, 500 ug/ml BSA, 20 U/ml SUPERase-In, 4 C; UNK is unkempt and MSI1 is Musashi-1; names of the RNAs are library labels; protein concentration not given here; high values mean tight binding.
B1: the binding signal is 0.505 enrichment R. Under B2 stands 0.831 enrichment R.

Molecule B3 had a binding signal of 0.538 enrichment R.

As to B4, the binding signal turned out to be 0.858 enrichment R. In turn, B5 returned a binding signal of 0.57 enrichment R. As for B6, the binding signal is 0.644 enrichment R. In turn, B7 gave a binding signal of 0.93 enrichment R.

The molecule B8 registered a binding signal of 1.04 enrichment R. Consider B9, for which the binding signal worked out at 3.58 enrichment R. To B10 belongs 3.44 enrichment R; to B11, 16.7 enrichment R; to B12, 9.75 enrichment R. As to B13, the binding signal turned out to be 9.22 enrichment R. To B14 belongs 8.41 enrichment R; to B15, 0.493 enrichment R.

For the molecule B16, the binding signal was 1.14 enrichment R. To B17 belongs 0.531 enrichment R; to B18, 0.804 enrichment R.

B19 had a binding signal of 0.73 enrichment R. Under B20 stands 0.894 enrichment R; under B21, 0.768 enrichment R. Under B22 stands 2.43 enrichment R.
